High-throughput results (PubChem)
A selection: hits, their analogues and other compounds. The true share with any hit is near 2.9%.
TSHR antagonist – antagonists of human thyroid stimulating hormone receptor; AID 504810; TSHR-expressing cells, TSH-stimulated cAMP HTRF, 2 h; hits give low values; P16473; activity change, negative = inhibition, % at 11.5 µM; hit rate 0.2% among 330,000;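 active means activity change below a set negative limit, meaning inhibition stronger than a set level, cut at about -70% in these data; inconclusive means activity change between two set negative limits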; further: on the % scale 0 is the no-effect control and ±100 the full control effect
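Inhibition of cAMP made by TSHR-expressing cells under TSH stimulation (4nM final, EC80; 2 h, 37 deg C) is quantified with a one-step lysis HTRF kit, anti-cAMP cryptate versus cAMP-d2.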
B2AR arrestin – recruits beta-arrestin to the human beta2-adrenergic receptor; P07550; beta-arrestin recruitment to beta2AR, cell-based reporter; Potency, µM (top dose mostly 46.1 µM), for inactives: at the top dose activation, hits mostly activators; hit rate 0.02% among 330,000; AID 492947; active means well fitted activation curve with a large enough effect; inconclusive means small, poorly fitted or top-dose-only effect;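 further: potency means the concentration at half of the fitted maximal effect; 0% = DMSO controls and full agonism = EC100 isoproterenol or metaproterenol; nearly all actives have a fitted effect of over 65% in size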
Target sequence (P07550 whole entry, looked up): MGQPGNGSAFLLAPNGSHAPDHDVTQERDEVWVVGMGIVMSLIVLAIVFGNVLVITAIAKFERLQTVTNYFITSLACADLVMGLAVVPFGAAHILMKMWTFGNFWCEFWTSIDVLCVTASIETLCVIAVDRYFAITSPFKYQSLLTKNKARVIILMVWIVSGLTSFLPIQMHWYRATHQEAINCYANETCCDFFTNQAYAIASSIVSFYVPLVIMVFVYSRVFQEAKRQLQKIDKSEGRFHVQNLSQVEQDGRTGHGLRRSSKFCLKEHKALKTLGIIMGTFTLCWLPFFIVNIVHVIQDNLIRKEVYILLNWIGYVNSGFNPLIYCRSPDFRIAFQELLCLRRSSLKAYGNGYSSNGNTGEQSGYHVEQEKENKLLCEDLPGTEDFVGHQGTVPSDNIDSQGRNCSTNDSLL
D3 antag – D3 dopamine receptor (human) antagonism; D3R cells, DiscoveRx beta-arrestin luminescence, antagonist mode; hits give low values; max response, negative = inhibition, %; hit rate 2.5% among 360,000; AID 652054; in the data active means max response below about -50%; inconclusive means no clear call, values can overlap the other calls; further: on the % scale 0 is the no-effect control and ±100 the full control effect
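Cells plated overnight at 1500 cells/well, then exposed to library compounds with dopamine controls for 90 minutes at 37 degrees C. DiscoveRx reagent added for 30–60 minutes at room temperature; luminescence read, quantitative HTS format.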
D3 ag – agonists of human D3 dopamine receptor | D3R DiscoveRx beta-arrestin cells, luminescence, 90 min | max activation, % | hit rate 0.58% among 410,000 | P35462; in the data active means max activation above about 30%; further: 0% is about no effect
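Agonist mode: compounds and dopamine controls were applied to plated cells for 90 min at 37 degrees C after an overnight attachment at 1500 cells/well. Luminescent read-out followed 30 - 60 minutes at room temperature with DiscoveRx detection reagent.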
* marks the source's active call; other numbers are inactive results; ? = inconclusive; nt = no result shown; [ ] = remark or other dose.

SMILES	TSHR antagonist	B2AR arrestin	D3 antag	D3 ag
CS(=O)(=O)c1ccc(S(=O)CC(=O)OCc2ccccc2)c([N+](=O)[O-])c1 (stereo not given)	12	0%	-90*	-29
Cc1ccc(-n2c(=O)c3sc4ccccc4c3n(C)c2=O)cc1F	nt	nt	nt	-13
CN(C)c1ccc(C(=O)NCc2ccc3c(c2)CCN3C(=O)c2ccccc2)cc1	nt	nt	nt	1
COc1ccc(C(=O)Nc2cccc(-c3nc4cccnc4s3)c2C)c(OC)c1	nt	nt	nt	-10
c1ccc(COc2ncnc3c2ncn3CCCNCC(c2ccccc2)c2ccccc2)cc1	nt	nt	-86*	-13
CC(C)N(C(=O)[C@H]1C[C@H](CC(=O)NCCN2CCOCC2)C(=O)N2CCc3c([nH]c4ccc(Cl)cc34)[C@]12C)C(C)C	2	0%	-53*	-1
Cc1ccc(NC(=O)CN2CCCC2)cc1Br	10	-1%	-64*	-26
COC(=O)c1ccc2c(c1)C(C)(C)C(/C=C/c1ccc(OC)c(OC)c1OC)=[N+]2C	-23	0%	-88*	-21
CCN(CC)S(=O)(=O)c1ccc(F)c(C(=O)NCCC(C)C)c1	-7	-1%	13	36*
O=C(Cn1cnc2c(nc3n2CCCCC3)c1=O)Nc1ccc(F)cc1	nt	nt	nt	-9
CCOC(=O)/C(=C\c1cccc(O)c1)c1nc2sc(C)c(C)c2c(=O)[nH]1	-8	-1%	-58*	-32
O=c1oc2ccccc2c2c1C1O[C@](c3ccsc3)(Cc3c1ccc1ccccc31)O2	nt	0%[9.22 µM]	nt	nt
Cc1ccc(C(=O)C2=C(O)C(=O)N(c3ncccn3)C2c2ccccc2F)o1 (stereo not given)	-111*	-1%	-7	-3
CCOC(=O)c1c(NC(=O)c2cccs2)sc(C)c1CC	-22	0%	16	-1
Cc1ccsc1CN(C)CC(=O)Nc1ccc([N+](=O)[O-])cc1Cl	-25	-1%	-8	-7
Cc1ccc(S(=O)(=O)NC(=O)c2ccc(Br)o2)cc1	-4	-3%	8	54*
COc1cc2c(cc1OC)CN(CC(=O)Nc1ccc3c(c1)OCO3)CC2	1	0%	-25	-5
CN1CCCC(n2nc(Cc3ccc(Cl)cc3)c3ccccc3c2=O)CC1 (stereo not given)	nt	nt	-54*	-82
CCC(CC)C(=O)N(C)c1c(C)nc2c(OCc3ccc(F)c(F)c3)cccn12	nt	nt	2	7
O=C(Nc1ccccc1C(F)(F)F)c1ccc(CN2CCC(Cc3ccccc3)CC2)cc1	11	-1%	-52*	-17
O=C(NCc1nnnn1-c1ccc(F)c(F)c1)c1ccc2ccccc2c1	17	0%	-11	-12
COc1ccc(N(CC(=O)NCc2ccccc2Cl)S(=O)(=O)c2c(C)nn(C)c2C)cc1	nt	nt	nt	-2
O=C(CSc1nc2c([nH]c3ccccc32)c(=O)n1-c1ccc(F)cc1)N1CCCc2ccccc21	nt	nt	nt	-12
CC(C)CCn1c(SCc2cccc(F)c2)nc2ccsc2c1=O	nt	nt	nt	11
COc1ncnc2c1ncn2CCCN1CCN(Cc2cccc3ccccc23)CC1	nt	nt	?	-18
SMILES	TSHR antagonist	B2AR arrestin	D3 antag	D3 ag
CCc1cc2c(NCCO)ncnc2s1	-6	-1%	0	4
CC(=O)N(CCC(c1ccccc1)c1ccco1)Cc1cccs1 (stereo not given)	-91*	0%	-20	-7
COC(=O)c1cc(OC)c(OC)cc1NC(=S)Nc1cccc(Cl)c1	21	0%	-66*	-9
CC1CCN(CCOc2ccc(C(=O)c3ccccc3)cc2)CC1	0	-1%	-29	-17
Cc1cc(NC(=O)CCC(=O)N(CCC(C)C)CC(=O)NCC2CCCO2)no1 (stereo not given)	3	0%	8	-7
O=C(CCC1N=C2c3ccccc3N=C(SCc3ccccc3F)N2C1=O)NCc1ccc(F)cc1 (stereo not given)	nt	nt	nt	-15
Cn1c(=O)c2c(nc(CN3CCN(Cc4ccccc4)CC3)n2Cc2cccc(Cl)c2)n(C)c1=O	-5	0%	-51*	-10
Cc1nc2ccccn2c1C(=O)/C=C/c1ccc(F)cc1	-1	-1%	-23	-4
CN(CC(=O)NCCN1CCN(c2ccccc2)CC1)S(=O)(=O)c1ccc2c(c1)CCC(=O)N2	9	-1%	-64*	21
C=CCc1cc(OC)ccc1OCCOCCN1CCc2ccccc2C1	-10	0%	-88*	-24
CC(C)(C)OC(=O)C[C@H]1C/C=C\C[C@@H](CC(=O)N(CCO)Cc2ccccc2)C(=O)NC[C@H](c2ccccc2)OC1=O	-8	0%	1	-1
COc1ccc(S(=O)(=O)n2nc(-c3ccco3)nc2NCc2ccc(C(C)C)cc2)cc1	nt	nt	nt	-1
CC(=O)N1CCCC(C)(C(=O)Nc2ccc3nc(C)ccc3c2)C1 (stereo not given)	nt	nt	-52*	4
CC(=O)Nc1ccccc1OCc1cc(=O)n2c3c(sc2n1)CCCC3	nt	nt	nt	60*
